The campaign covered roughly 5,500 compounds. About 2,000 (36%) were called active. Another 18% or so got no clear call; they are omitted. Rule as the data show it: active = normalized growth mostly below about 0.91 (no sharp cut-off); inconclusive = no clear call, values can overlap the other calls; inactive = mostly above about 0.92. The list shows a part of the results.
Assay: chemical genetic growth profiling, strain panel (AID 1159580);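 also: tested at 20 µM; growth read once vehicle control cultures reached saturation at 30 °C; 1 = growth at the plate median or of vehicle wells; lower values mean less growth of the strain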
Settings: growth OD
[1] = S. cerevisiae deletion strains, locus YJR075W, strain HOC1, active compounds read low
[2] = S. cerevisiae deletion strains, locus YMR307W, strain GAS1, active compounds read low
[3] = S. cerevisiae deletion strains, locus YDL101C, strain DUN1, active compounds read low
[4] = S. cerevisiae deletion strains, locus YHR030C, strain SLT2, active compounds read low
[5] = S. cerevisiae deletion strains, locus YJL095W, strain BCK1, active compounds read low
[6] = S. cerevisiae deletion strains, locus YOR061W, strain CKA2, active compounds read low

Measured: normalized growth

O=[N+]([O-])c1ccc(CSc2ncnc3c2ncn3[C@@H]2O[C@H](CO)[C@H](O)C2O)cc1 (stereo partly drawn)
inactive: S. cerevisiae deletion strains, locus YAL013W, strain DEP1, active compounds read low 1.01 | S. cerevisiae deletion strains, locus YAL040C, strain CLN3, active compounds read low 1.01 | S. cerevisiae deletion strains, locus YCL061C, strain MRC1 (second series), active compounds read low 1.01 | S. cerevisiae deletion strains, locus YDR363W, strain ESC2, active compounds read low 1.01 | S. cerevisiae deletion strains, locus YER002W, strain NOP16, active compounds read low 0.997 | [1] 1.01 | [2] 0.996 | S. cerevisiae deletion strains, locus YNL175C, strain NOP13, active compounds read low 1.01 | S. cerevisiae deletion strains, locus YNL197C, strain WHI3, active compounds read low 1.01 | S. cerevisiae deletion strains, locus YNL224C, strain SQS1, active compounds read low 1 | S. cerevisiae deletion strains, locus YNL322C, strain KRE1, active compounds read low 1.01 | S. cerevisiae deletion strains, locus YOR083W, strain WHI5 (second series), active compounds read low 0.992 | S. cerevisiae deletion strains, locus YPL055C, strain LGE1, active compounds read low 1.01 | S. cerevisiae deletion strains, locus YPL241C, strain CIN2, active compounds read low 1.01

CC1(C)C(O)CC(O)C2(C)C1CC(=O)C1(C)C2CCC2(C)C(C(=O)O)OC(=O)C3OC321 (stereo not drawn)
inactive: S. cerevisiae deletion strains, locus YBR021W, strain FUR4, active compounds read low 1.01 | S. cerevisiae deletion strains, locus YBR229C, strain ROT2, active compounds read low 1.01 | S. cerevisiae deletion strains, locus YCL029C, strain bik1, active compounds read low 0.996 | S. cerevisiae deletion strains, locus YDL035C, strain GPR1, active compounds read low 1.01 | S. cerevisiae deletion strains, locus YDL074C, strain BRE1, active compounds read low 1 | [3] 1.01 | S. cerevisiae deletion strains, locus YDL185W, strain tfp1, active compounds read low 0.984 | S. cerevisiae deletion strains, locus YDL192W, strain arf1, active compounds read low 1 | S. cerevisiae deletion strains, locus YDR101C, strain arx1, active compounds read low 1 | S. cerevisiae deletion strains, locus YDR150W, strain NUM1, active compounds read low 1.02 | S. cerevisiae deletion strains, locus YDR162C, strain NBP2, active compounds read low 1.03 | S. cerevisiae deletion strains, locus YDR318W, strain mcm21, active compounds read low 1 | S. cerevisiae deletion strains, locus YDR388W, active compounds read low 1 | S. cerevisiae deletion strains, locus YDR502C, strain sam2, active compounds read low 1.02 | S. cerevisiae deletion strains, locus YEL061C, strain CIN8, active compounds read low 1 | S. cerevisiae deletion strains, locus YER110C, active compounds read low 0.995 | S. cerevisiae deletion strains, locus YER155C, strain BEM2, active compounds read low 1.01 | S. cerevisiae deletion strains, locus YER167W, strain BCK2, active compounds read low 1.01 | S. cerevisiae deletion strains, locus YGL078C, strain dbp3, active compounds read low 0.996 | S. cerevisiae deletion strains, locus YGL086W, strain mad1, active compounds read low 1.01 | S. cerevisiae deletion strains, locus YGL248W, strain PDE1, active compounds read low 1.01 | S. cerevisiae deletion strains, locus YGR135W, strain pre9, active compounds read low 1.01 | S. cerevisiae deletion strains, locus YGR229C, strain SMI1, active compounds read low 1.01 | S. cerevisiae deletion strains, locus YGR252W, strain gcn5, active compounds read low 0.974 | [4] 1.01 | S. cerevisiae deletion strains, locus YHR079C, strain IRE1 (second series), active compounds read low 0.994 | S. cerevisiae deletion strains, locus YHR094C, strain hxt1, active compounds read low 1.01 | S. cerevisiae deletion strains, locus YHR129C, strain ARP1, active compounds read low 1.01 | S. cerevisiae deletion strains, locus YHR200W, strain rpn10, active compounds read low 1 | S. cerevisiae deletion strains, locus YIL066C, strain RNR3, active compounds read low 1.02 | S. cerevisiae deletion strains, locus YIL073C, strain SPO22, active compounds read low 1.03 | S. cerevisiae deletion strains, locus YIL125W, strain kgd1, active compounds read low 0.994 | S. cerevisiae deletion strains, locus YIR030C, strain dcg1, active compounds read low 0.999 | [5] 1.02 | S. cerevisiae deletion strains, locus YJL134W, strain LCB3, active compounds read low 1.01 | S. cerevisiae deletion strains, locus YJL168C, strain set2, active compounds read low 0.985 | S. cerevisiae deletion strains, locus YJL187C, strain SWE1 (second series), active compounds read low 1.01 | S. cerevisiae deletion strains, locus YJR043C, strain POL32, active compounds read low 1.02 | [1] 1.01 | S. cerevisiae deletion strains, locus YKL009W, strain mrt4, active compounds read low 0.986 | S. cerevisiae deletion strains, locus YKL068W, active compounds read low 1 | S. cerevisiae deletion strains, locus YKL085W, strain MDH1 (second series), active compounds read low 1 | S. cerevisiae deletion strains, locus YKL085W, strain MDH1, active compounds read low 1 | S. cerevisiae deletion strains, locus YKR001C, strain vps1, active compounds read low 0.99 | S. cerevisiae deletion strains, locus YLR039C, strain RIC1, active compounds read low 1.03 | S. cerevisiae deletion strains, locus YLR058C, strain SHM2, active compounds read low 1.01 | S. cerevisiae deletion strains, locus YLR102C, strain apc9, active compounds read low 0.998 | S. cerevisiae deletion strains, locus YLR262C, strain YPT6, active compounds read low 1 | S. cerevisiae deletion strains, locus YLR268W, strain sec22, active compounds read low 1.01 | S. cerevisiae deletion strains, locus YLR330W, strain CHS5, active compounds read low 1.01 | S. cerevisiae deletion strains, locus YLR342W, strain FKS1 (second series), active compounds read low 1 | S. cerevisiae deletion strains, locus YLR371W, strain rom2, active compounds read low 1.01 | S. cerevisiae deletion strains, locus YLR418C, strain cdc73, active compounds read low 1 | S. cerevisiae deletion strains, locus YML016C, strain PPZ1, active compounds read low 1.01 | S. cerevisiae deletion strains, locus YML032C, strain rad52, active compounds read low 1.01 | S. cerevisiae deletion strains, locus YML124C, strain tub3, active compounds read low 1 | S. cerevisiae deletion strains, locus YMR078C, strain ctf18, active compounds read low 0.984 | S. cerevisiae deletion strains, locus YMR223W, strain ubp8, active compounds read low 1.01 | S. cerevisiae deletion strains, locus YMR263W, strain SAP30, active compounds read low 1.01 | [2] 0.99 | S. cerevisiae deletion strains, locus YNL067W, strain RPL9B, active compounds read low 1.02 | S. cerevisiae deletion strains, locus YNL128W, strain TEP1, active compounds read low 1.02 | S. cerevisiae deletion strains, locus YNL153C, strain GIM3, active compounds read low 1.01 | S. cerevisiae deletion strains, locus YNL233W, strain BNI4, active compounds read low 1 | S. cerevisiae deletion strains, locus YNL250W, strain rad50, active compounds read low 0.999 | S. cerevisiae deletion strains, locus YNL271C, strain bni1, active compounds read low 0.993 | S. cerevisiae deletion strains, locus YNL298W, strain CLA4, active compounds read low 1.01 | S. cerevisiae deletion strains, locus YNL307C, strain MCK1, active compounds read low 1 | S. cerevisiae deletion strains, locus YNR052C, strain pop2, active compounds read low 0.994 | S. cerevisiae deletion strains, locus YOL012C, strain htz1 0.868 | S. cerevisiae deletion strains, locus YOL147C, strain pex11, active compounds read low 0.993 | [6] 1.01 | S. cerevisiae deletion strains, locus YOR069W, strain VPS5, active compounds read low 1.01 | S. cerevisiae deletion strains, locus YOR136W, strain idh2, active compounds read low 0.997 | S. cerevisiae deletion strains, locus YOR144C, strain elg1, active compounds read low 0.992 | S. cerevisiae deletion strains, locus YOR184W, strain ser1, active compounds read low 1.03 | S. cerevisiae deletion strains, locus YOR316C, strain cot1, active compounds read low 0.995 | S. cerevisiae deletion strains, locus YPR119W, strain clb2, active compounds read low 0.989 | S. cerevisiae deletion strains, locus YPR141C, strain kar3, active compounds read low 0.999 | S. cerevisiae deletion strains, locus YPR163C, strain tif3, active compounds read low 1.01 | S. cerevisiae deletion strains, locus YPR167C, strain met16, active compounds read low 0.997 | S. cerevisiae deletion strains, strain wtn01, active compounds read low 0.981 | S. cerevisiae strains, strain wild type, active compounds read low 1.01

CC(C)c1ccc(N2C=Nc3ccc(C(C)C)cc3C2)cc1
inactive: S. cerevisiae deletion strains, locus YAR019C, strain CDC15, active compounds read low 0.998 | S. cerevisiae deletion strains, locus YBL105C, strain PKC1, active compounds read low 0.995 | S. cerevisiae deletion strains, locus YBR135W, strain CKS1, active compounds read low 0.997 | S. cerevisiae deletion strains, locus YBR136W, strain MEC1, active compounds read low 0.995 | S. cerevisiae deletion strains, locus YBR160W, strain CDC28, active compounds read low 1 | S. cerevisiae deletion strains, locus YDL017W, strain CDC7, active compounds read low 1 | S. cerevisiae deletion strains, locus YDL028C, strain MPS1, active compounds read low 1.01 | [3] 1 | S. cerevisiae deletion strains, locus YDL108W, strain KIN28, active compounds read low 0.993 | S. cerevisiae deletion strains, locus YDL132W, strain cdc53, active compounds read low 0.995 | S. cerevisiae deletion strains, locus YDL214C, strain PRR2, active compounds read low 0.971 | S. cerevisiae deletion strains, locus YDR052C, strain DBF4, active compounds read low 1 | S. cerevisiae deletion strains, locus YDR054C, strain cdc34, active compounds read low 0.992 | S. cerevisiae deletion strains, locus YDR226W, strain ADK1, active compounds read low 0.984 | S. cerevisiae deletion strains, locus YDR477W, strain SNF1, active compounds read low 0.97 | S. cerevisiae deletion strains, locus YER123W, strain YCK3, active compounds read low 0.934 | S. cerevisiae deletion strains, locus YER133W, strain GLC7, active compounds read low 0.968 | S. cerevisiae deletion strains, locus YFL009W, strain cdc4, active compounds read low 1 | S. cerevisiae deletion strains, locus YFL029C, strain CAK1, active compounds read low 1 | S. cerevisiae deletion strains, locus YFR003C, strain YPI1, active compounds read low 1 | S. cerevisiae deletion strains, locus YFR019W, strain FAB1, active compounds read low 0.942 | S. cerevisiae deletion strains, locus YFR028C, strain CDC14, active compounds read low 0.987 | S. cerevisiae deletion strains, locus YGR040W, strain KSS1, active compounds read low 0.973 | S. cerevisiae deletion strains, locus YGR052W, strain FMP48, active compounds read low 1.09 | S. cerevisiae deletion strains, locus YGR092W, strain DBF2, active compounds read low 1.01 | [4] 0.898 | S. cerevisiae deletion strains, locus YHR079C, strain IRE1, active compounds read low 0.988 | S. cerevisiae deletion strains, locus YHR082C, strain KSP1, active compounds read low 1.04 | S. cerevisiae deletion strains, locus YHR205W, strain SCH9, active compounds read low 0.975 | S. cerevisiae deletion strains, locus YIL147C, strain SLN1, active compounds read low 1 | [5] 0.953 | S. cerevisiae deletion strains, locus YJL128C, strain PBS2, active compounds read low 0.982 | S. cerevisiae deletion strains, locus YJL157C, strain FAR1, active compounds read low 0.995 | S. cerevisiae deletion strains, locus YJR016C, strain ILV3, active compounds read low 1 | S. cerevisiae deletion strains, locus YJR066W, strain TOR1 (second series), active compounds read low 0.972 | S. cerevisiae deletion strains, locus YJR066W, strain TOR1, active compounds read low 1 | S. cerevisiae deletion strains, locus YKL048C, strain ELM1, active compounds read low 0.995 | S. cerevisiae deletion strains, locus YKL067W, strain YNK1, active compounds read low 0.963 | S. cerevisiae deletion strains, locus YKL101W, strain HSL1, active compounds read low 0.978 | S. cerevisiae deletion strains, locus YKL193C, strain SDS22, active compounds read low 0.997 | S. cerevisiae deletion strains, locus YKL203C, strain TOR2, active compounds read low 1.02 | S. cerevisiae deletion strains, locus YLR113W, strain HOG1, active compounds read low 0.97 | S. cerevisiae deletion strains, locus YLR133W, strain CKI1, active compounds read low 0.98 | S. cerevisiae deletion strains, locus YLR403W, strain SFP1, active compounds read low 0.988 | S. cerevisiae deletion strains, locus YML070W, strain DAK1, active compounds read low 0.96 | S. cerevisiae deletion strains, locus YMR001C, strain CDC5, active compounds read low 1 | S. cerevisiae deletion strains, locus YMR205C, strain PFK2 (second series), active compounds read low 0.972 | S. cerevisiae deletion strains, locus YMR277W, strain FCP1, active compounds read low 0.989 | S. cerevisiae deletion strains, locus YNL006W, strain LST8, active compounds read low 1.01 | S. cerevisiae deletion strains, locus YNL020C, strain ARK1, active compounds read low 0.987 | S. cerevisiae deletion strains, locus YNL161W, strain CBK1, active compounds read low 1 | S. cerevisiae deletion strains, locus YNL183C, strain NPR1, active compounds read low 0.968 | S. cerevisiae deletion strains, locus YNL207W, strain RIO2, active compounds read low 1.01 | S. cerevisiae deletion strains, locus YNL222W, strain SSU72, active compounds read low 1 | S. cerevisiae deletion strains, locus YNL307C, strain MCK1 (second series), active compounds read low 0.957 | S. cerevisiae deletion strains, locus YOL078W, strain AVO1, active compounds read low 1 | S. cerevisiae deletion strains, locus YOL136C, strain PFK27, active compounds read low 0.964 | [6] 0.999 | S. cerevisiae deletion strains, locus YOR119C, strain RIO1, active compounds read low 1.08 | S. cerevisiae deletion strains, locus YOR231W, strain MKK1, active compounds read low 0.99 | S. cerevisiae deletion strains, locus YOR329C, strain SCD5, active compounds read low 0.998 | S. cerevisiae deletion strains, locus YPL031C, strain PHO85, active compounds read low 0.973 | S. cerevisiae deletion strains, locus YPL153C, strain RAD53, active compounds read low 0.983 | S. cerevisiae deletion strains, locus YPL204W, strain HRR25, active compounds read low 0.949 | S. cerevisiae deletion strains, locus YPL209C, strain IPL1, active compounds read low 1 | S. cerevisiae deletion strains, locus YPL256C, strain CLN2, active compounds read low 0.97 | S. cerevisiae deletion strains, locus YPR025C, strain CCL1, active compounds read low 1 | S. cerevisiae deletion strains, locus YPR106W, strain ISR1, active compounds read low 0.998 | S. cerevisiae deletion strains, locus YPR111W, strain DBF20, active compounds read low 0.985 | S. cerevisiae deletion strains, strain NNK1, active compounds read low 1.01 | S. cerevisiae deletion strains, strain TSCII, active compounds read low 1.01

Reference: PubChem BioAssay AID1159580 (chemical genetic matrix, 2015)
